Our source for the inhibition values is PubChem BioAssay AID1566 (Sanford-Burnham Center for Chemical Genomics, 2009).

Values joined by “and” are separate entries in the source; they are usually repeats but may differ in a detail not shown here. Identical values can stand only once. Among all 290,000 compounds or so, about 1,800 (0.62%) were called active. The sample as a whole holds a higher share of actives than the screen did. Unmarked numbers belong to inactive results. No stated cut-off is given here; in the data, active means inhibition above about 50%; inactive means the rest.

This assay is described as follows: NOD2 signaling inhibitors, cell-based, luminescence, uHTS, HEK293 (AID 1566). Conditions: HEK293 NOD2/NF-kB luciferase reporter, at 4 µM, hits give high values.
As to `CCO[C@@H]1OC(C(=O)NCc2ccccc2)=C[C@H](c2ccc(Br)cc2)[C@H]1CCCO`, the inhibition is -1.4%.

Turning to `Cc1ccc(-n2c(C)cc(C3=NNC(=NC4CC4)SC3)c2C)cc1C`, the inhibition was -57.3%.

With `CCCCNC(=S)N/N=C/c1cccc(OCC)c1O`, the inhibition was -5.1%.

As to `Cc1cc(=O)oc2c(C)c(OC(C)C(=O)Nc3ccc(N4CCC(C)CC4)cc3)ccc12` (stereo not given), the inhibition was 3.4%.

Regarding `O=c1sc2ccccc2c(N2CCOCC2)c1[N+](=O)[O-]`, the inhibition was 8.4%.

Consider `O=c1cc(O)nc(SCc2ccccc2)n1-c1ccccc1`, for which the inhibition was 13.3% and 9.4%.

For `NC(=O)CN1CCN(CCN2C(=O)c3cccc4cccc(c34)C2=O)CC1`, the inhibition is 1.7%.

As to `Cc1nc(SCC(=O)N2CCCCC2)c2c(C)c(C)sc2n1`, the inhibition was 22.8%.

For the compound `Cc1cccc(/C=N\NC(=O)c2ccccc2-n2cccc2)c1`, the inhibition is -1.5%.

In the case of `O=S(=O)(Nc1cccc(S(=O)(=O)N2CCCCCC2)c1)c1ccccc1`, the inhibition was 16.1%.

With `Cc1nc2ccc(NC(=O)c3ccc(S(=O)(=O)N(C)c4ccccc4)cc3)cc2s1`, the inhibition is 35.2%.

As for `CSc1nc(Oc2ccc3ccccc3c2)c2ccccc2n1`, the inhibition was -0.5%.

For `CC1CCCN(c2ccc3nc4ccccc4c(=O)n3n2)C1` (stereo not given), the inhibition was 4.1%.

As for `COc1ccc2[nH]c(C)c(CCNC(=S)Nc3cccc(C)c3)c2c1`, the inhibition is -5.2%.

Regarding `Cc1cccc(NC2=NCC(=O)N2CCc2ccccc2)c1`, the inhibition was -0.2%.

`O=C1OCCC1Sc1nnc(-c2cccnc2)n1-c1ccccc1F` (stereo not given): the inhibition was 13.6%.

Consider `COc1cc(NC(=O)COc2ccc(Cl)cc2)ccc1-c1cc2ccccc2oc1=O`, for which the inhibition is 16.1%.

Consider `Cc1c(OCC(=O)NC(Cc2ccc(Cl)cc2)C(=O)O)ccc2c3c(c(=O)oc12)CCCC3` (stereo not given), for which the inhibition is 7.1%.

On to `Clc1ccc(/C=N/Nc2nnc(-c3ncc[nH]3)c3ccccc23)cc1`, for which the inhibition was -40.1%.

On to `Cc1cc(/C=N/Nc2ccc([N+](=O)[O-])cn2)c(C)n1-c1ccccc1`, for which the inhibition was 8.4%.

Regarding `Cc1ccc(C(=O)OCc2cc3ccccc3[nH]c2=O)cc1`, the inhibition is 3.6%.

Turning to `CNc1nnc(-c2cc3cc(Cl)ccc3oc2=O)s1`, the inhibition is 94.4% (active).

`CC(=O)NNC(=S)NC(=O)c1cccc([N+](=O)[O-])c1`: the inhibition is 14.7%.

In the case of `CNC(=O)N(O)C1N(/N=C/c2cc(Br)ccc2O)C(=S)SC1(C)C` (stereo not given), the inhibition is 13.6%.

Take `O=C(Nc1cccc(Cl)c1)c1ccc2c(c1)OCCO2`: the inhibition is -169%.

With `Cc1cccc(NC(=O)CCC(=O)Nc2nnc(C(F)(F)F)s2)c1`, the inhibition is 8.6%.

For the compound `CC1(C)CC(=O)C=C(C(=O)N2CCCC(C(=O)c3cccc(C(F)(F)F)c3)C2)O1` (stereo not given), the inhibition was 15.7%.

As to `CCN1C(=O)/C(=C/c2ccc(OCc3ccc(C(=O)O)cc3)c(Cl)c2)NC1=S`, the inhibition is 57.5% (active).

With `O=C(O)c1ccccc1C(=O)c1ccc(-c2ccccc2)cc1`, the inhibition is 64.3% (active).

For the compound `Cc1oc(-c2ccc3c(c2)OCCO3)cc1C(=O)O`, the inhibition is 79% (active).

In the case of `COc1ccc(NC(C)=O)cc1S(=O)(=O)NC(Cc1ccccc1)C(=O)O` (stereo not given), the inhibition was -25.7%.

As for `COc1ccc(-n2c(=S)[nH]c3cc(C(=O)Nc4cccc(C)c4)ccc3c2=O)cc1`, the inhibition is -42%.

As to `CCCc1cc(=O)oc2cc(OCC(=O)NCc3ccccn3)ccc12`, the inhibition is 8.8%.

Take `Cc1nc(N2CCN(c3ccccn3)CC2)c2c(C)c(C(=O)Nc3ccc(F)cc3Cl)sc2n1`: the inhibition is 33.8%.

For the compound `Cc1cc(/C=N/Nc2nc(N)ncc2[N+](=O)[O-])c(C)n1-c1cccc(C(F)(F)F)c1`, the inhibition was -78.1%.

As for `Cc1ccccc1N/N=C/c1sc(=O)n(Cc2cccc(C(=O)O)c2)c1Cl`, the inhibition was 51.6% (active).

For the compound `COC(=O)c1ccc(NC(=O)c2ccc3nsnc3c2)cc1`, the inhibition was -7.1%.

On to `CC(=O)Nc1cccc(S(=O)(=O)N2CCCCCC2)c1`, for which the inhibition was 2.3%.

For `CCc1ccc(S(=O)(=O)NCc2cn3ccsc3n2)s1`, the inhibition is 13.4%.

Consider `O=C(c1ccc(Cn2c(=O)[nH]c3ccccc3c2=O)cc1)N1CCN(c2ccccn2)CC1`, for which the inhibition was 15.4%.

Regarding `CCCCNC(=O)c1cn(CC)c2ccc(S(=O)(=O)N3CCCCCC3)cc2c1=O`, the inhibition was -6.4%.

Regarding `Cn1c(=O)c(C(=O)Nc2cnccn2)c(O)c2ccccc21`, the inhibition is -39.4%.

Regarding `Cc1cc(C)c(S(=O)(=O)N2CCCOC2CNC(=O)C(=O)NCc2ccco2)c(C)c1` (stereo not given), the inhibition is 15%.

As for `Cc1cc2oc3c(c(=O)c2cc1C)C(c1ccc(C(C)C)cc1)N(CCCN1CCOCC1)C3=O` (stereo not given), the inhibition is 0.6%.

In the case of `COC(=O)c1nc2nc(-c3cccs3)cc(C(F)(F)F)n2n1`, the inhibition is 9.2%.

With `COc1cc(NC(=O)c2cc3ccccc3cc2OC)ccc1NC(=O)c1cccs1`, the inhibition was 45.8%.

For the compound `CCNC(=S)N1CCN(CC(=O)Nc2ccc(OC)cc2)CC1`, the inhibition is -3.6%.

Consider `CCc1ccc(NC(=S)N(Cc2cccnc2)Cc2ccco2)cc1`, for which the inhibition is 6.5%.

In the case of `COc1ccc(C(=O)NC(=S)Nc2ccc(N3CCOCC3)cc2)cc1Cl`, the inhibition is 13.8%.

Consider `COc1ccc(N(CC(=O)NC(C)(C)C)C(=O)CCC(=O)Nc2nccs2)cc1`, for which the inhibition was 5.1%.

Consider `N#Cc1c(-c2ccc(Cl)cc2)cc(-c2ccccc2)nc1SCC(=O)O`, for which the inhibition is 26%.

In the case of `O=C(Nc1ccc(N2CCCC2)cc1)c1cc(Br)ccc1Cl`, the inhibition was -11.7%.

As for `O=C(CN1C(=O)c2ccccc2S1(=O)=O)c1cccc(Br)c1`, the inhibition was 0.6%.

With `CC(C)(C)N=C1NN=C(c2ccc(Cl)cc2)CS1`, the inhibition was -99%.

Consider `CC(C)(C)CC(=O)Nc1ccccc1N1CCN(c2ccccc2)CC1`, for which the inhibition was -19.6%.

As to `CN(C)C(=O)c1ccc2c3c(cccc13)CC2`, the inhibition is 17.8%.

Turning to `O=C(O)CCCc1nc(-c2ccccc2)no1`, the inhibition is -10%.

Consider `CCOc1ccc(N(CC(=O)N2CCN(c3ccccc3OC)CC2)S(=O)(=O)c2ccc(F)cc2)cc1`, for which the inhibition is -13%.

In the case of `O=C(Nc1c(-c2ccc(F)cc2)nc2ccccn12)c1ccc(F)cc1`, the inhibition was 79.7% (active).

Turning to `O=c1oc2ccccc2cc1-c1cn(-c2ccccc2)c(=S)[nH]1`, the inhibition is 80.6% (active).

Consider `COc1ccccc1C1=NC(c2ccc(F)cc2)N=C1C` (stereo not given), for which the inhibition was -33.6%.

In the case of `Nc1c(-c2n[nH]c(=S)n2-c2ccc(Cl)cc2Cl)cnn1-c1ccccc1`, the inhibition is -0.1%.

Take `COc1ccc(/C=C/C(=O)Nc2ccccc2C(F)(F)F)cc1`: the inhibition was -25.4%.

For `O=C(Nc1nc2ccc(F)cc2s1)c1ccccn1`, the inhibition was 82.1% (active).

Consider `CN(Cc1ccccc1)C(=O)[C@H]1CCC(=O)N1Cc1ccco1`, for which the inhibition was -2.2%.

Regarding `COc1ccc(NC(=O)C(Cl)=C(Cl)Cl)cn1`, the inhibition is -25.2%.

`COc1ccc(NC(=O)c2c(NC(=O)CNCc3ccco3)sc3c2CCC3)cc1`: the inhibition is 6.3%.

In the case of `COc1ccc(OCC(=O)N/N=C/c2ccc(N(C)C)cc2)cc1`, the inhibition was -12.2%.

Take `COc1ccccc1OCC(=O)N1CCCC(Nc2ccc(C)c(C)c2)C1` (stereo not given): the inhibition was 16.3%.

For `Cc1ccc(OCC(=O)c2cc(C)n(CC(F)(F)F)c2C)c([N+](=O)[O-])n1`, the inhibition was 23%.

Turning to `COc1ccc(NC(=O)N2CCCC(c3nc(-c4ccc(C(C)C)cc4)no3)C2)cc1` (stereo not given), the inhibition is 42.1%.

On to `O=C1OCCC1Sc1nnc(-c2ccc3c(c2)OCO3)o1` (stereo not given), for which the inhibition is 28%.

As to `O=C(Cc1ccc(Cl)cc1)Nc1ccccc1Sc1ccccc1`, the inhibition is 0.7%.

For `C=CCN=C1NN=C(c2cc(C)n(CC=C)c2C)CS1`, the inhibition is 73.6% (active).

With `c1ccc(CCNc2ncnc3ccccc23)cc1`, the inhibition is 28.7%.

For `COc1ccc(-n2c3c(cc(C(=O)NCc4ccco4)c2=O)C(=O)CC(C)(C)C3)cc1`, the inhibition is 10.7%.

As for `O=C(O)c1ccccc1C(=O)Nc1ccc(Oc2cccc3ccccc23)cc1`, the inhibition is 61.3% (active).

For `Cn1c(N/N=C/c2cc3ccccc3nc2Cl)nc2ccccc21`, the inhibition was -51%.

Consider `CC1Sc2ccc(S(=O)(=O)N3CCC(C(=O)Nc4cccc(Cl)c4)CC3)cc2NC1=O` (stereo not given), for which the inhibition is 14.4%.

As for `COc1cc(NC(=O)c2ccccc2)c(OC)cc1Cl`, the inhibition was -0.5%.

With `COc1cc(NC(=O)C2CCCCC2)c2ncccc2c1`, the inhibition was 7.2%.

For the compound `Cc1cc(C(F)(F)F)nc(CCNCc2c(C(=O)N3CCCC3)nc3ccccn23)n1`, the inhibition was 12.8%.

In the case of `CCOC(=O)C1CCN(S(=O)(=O)c2c(C)n(C)c(=O)n(C)c2=O)CC1`, the inhibition is -0.5%.

As to `CNC(=O)CSc1nc2[nH]ncc2c(=O)[nH]1`, the inhibition was 10.9%.

As for `CCSc1nc(-c2ccccc2)c(C#N)c(=O)[nH]1`, the inhibition is 20%.

For `Cc1ccc(OCC(=O)O/N=C(\N)c2ccncc2)cc1C`, the inhibition was -6.1%.

On to `C=CCNC(=O)NC(=O)Cn1c(=O)c2c(ncn2CC)n(Cc2ccccc2)c1=O`, for which the inhibition was 17.8%.

On to `O=C(Nc1cccc(-n2cccn2)c1)C1CCCN(Cc2ccc(C#CCCO)cc2)C1` (stereo not given), for which the inhibition is -17.7%.

Take `COc1ccc(-c2nnc3sc(C4CCCCC4)nn23)cc1OC`: the inhibition was 13.6%.

`O=[N+]([O-])c1cccc(-c2cc(C(F)(F)F)n3nc(-c4ccccc4)cc3n2)c1`: the inhibition was 26.1%.

In the case of `COc1ccc(C)cc1S(=O)(=O)N(CC(N)=O)Cc1ccccc1`, the inhibition is -4.4%.

As to `O=C(NCc1cccc(C(F)(F)F)c1)C1CC(c2c(Cl)cccc2Cl)=NO1` (stereo not given), the inhibition is -28.5%.

With `COc1ccc(-c2nc(CN3CCN(c4cc(C)nc(C)c4)CC3)c(C)o2)c2ccccc12`, the inhibition was 30.3%.

On to `CCOc1cccc(/C=N/NC(=O)c2cc(C3CC3)[nH]n2)c1O`, for which the inhibition was 63.2% (active).

As to `Clc1ccc(-c2nc3n(n2)Cc2ccccc2-3)cc1`, the inhibition was -152%.
